Most compounds without a hit are left out; they make up all but 2.3% or so of the library.
MsrA inh: inhibitors of bovine MsrA; purified bovine MsrA, absorbance read-out; inhibition, % at 15.5 µM; 360,000 tested, 0.75% active; AID 651718; in the data active means inhibition above about 4.5%;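 further: 0% = vehicle wells with enzyme and 100% = reference inhibitor wells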
bovine MsrA act: activators of bovine methionine sulfoxide reductase A; purified bovine MsrA, absorbance read-out; activation, % at 10.6 µM; 360,000 tested, 0.3% active; AID 602163; in the data active means activation above about 7.5%;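 further: 0% = vehicle and 100% = reference activator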
EBNA-1 inhibitor: blocks EBNA-1 binding to DNA | 300,000 tested, 0.34% active | EBNA-1 DNA binding, fluorescence polarization | AID 1950 | inhibition, % at 14.8 µM; in the data active means inhibition above about 28%
PP1 counter: PP1-alpha (human) inhibition in PP5 counter-screen | AID 2235 | purified PP1alpha, OMFP fluorescence | 320,000 tested, 0.9% active | inhibition, % at 6.7 µM | P62136;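 active means inhibition above the mean inhibition of all tested compounds plus 3 SD, computed separately for each screening campaign, cut at about 15% in these data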
Target sequence (P62136 whole entry, looked up): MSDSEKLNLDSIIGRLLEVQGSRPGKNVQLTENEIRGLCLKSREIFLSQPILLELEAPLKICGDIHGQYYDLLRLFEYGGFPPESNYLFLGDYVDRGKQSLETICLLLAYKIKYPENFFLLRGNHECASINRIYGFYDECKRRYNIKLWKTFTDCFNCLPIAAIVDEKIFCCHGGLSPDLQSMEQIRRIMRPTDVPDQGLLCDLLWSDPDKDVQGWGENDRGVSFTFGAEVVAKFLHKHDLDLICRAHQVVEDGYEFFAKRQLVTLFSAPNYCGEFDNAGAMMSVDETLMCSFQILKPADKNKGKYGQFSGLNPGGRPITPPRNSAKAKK
PP5 primary: inhibitors of human protein phosphatase 5 (PP5); P53041; purified PP5c, OMFP substrate fluorescence; inhibition, % at 6.7 µM; 320,000 tested, 0.18% active;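 active means inhibition above the campaign's mean inhibition across all tested compounds plus 3 SD, cut at about 9.5% in these data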;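 further: 0% = DMSO only and 100% = 100 µM cantharidin control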
ZTA counter: ZTA (EBV) inhibition in EBNA-1 counter-screen. P03206. ZTA-DNA binding, fluorescence polarization. inhibition, % at 11 µM. 320,000 tested, 0.15% active; in the data active means inhibition above about 33%
Target sequence (P03206 whole entry, looked up): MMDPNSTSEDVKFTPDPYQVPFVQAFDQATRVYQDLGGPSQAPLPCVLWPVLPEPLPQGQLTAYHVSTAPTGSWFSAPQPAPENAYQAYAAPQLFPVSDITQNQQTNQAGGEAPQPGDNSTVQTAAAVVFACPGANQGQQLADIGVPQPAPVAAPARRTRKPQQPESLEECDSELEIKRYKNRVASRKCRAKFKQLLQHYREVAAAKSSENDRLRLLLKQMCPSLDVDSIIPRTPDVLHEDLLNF
PP1 inh confirm: confirmation of human PP1 phosphatase inhibitors. shares compounds with PP1 counter. purified PP1alpha, OMFP substrate fluorescence. inhibition, % at 6.7 µM. 1,900 tested, 52% active. AID 2358;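 active means mean PP1 inhibition above a set limit taken from the earlier primary screen, cut at about 15% in these data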
PP5 counter: PP5 phosphatase inhibition, counter-screen for PP1 inhibitors; shares compounds with PP1 counter; purified PP5c, OMFP fluorescence; inhibition, % at 6.7 µM; 1,900 tested, 4% active;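 active means mean PP5 inhibition over triplicate wells above about 9.5% taken from the earlier PP1 screen, limit read from the data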
Numbers without * were called inactive.

What do the screens show for `CCN(CC)S(=O)(=O)c1ccc2c(c1)N(CC(=O)Nc1cccnc1Cl)C(=O)CO2`?
MsrA inh: -0.5; bovine MsrA act: -3.2; EBNA-1 inhibitor: 0.2; PP1 counter: -4.3; PP5 primary: 0.1; ZTA counter: 22.8

What do the screens show for `C[C@H](O)[C@@H]1C(=O)N2CCc3c([nH]c4cccc(-c5ccccc5)c34)[C@@H]2C[C@@H]1N(C)C(=O)c1ccccc1`?
MsrA inh: 1.6

What do the screens show for `CCOc1ccc(NC(=O)c2cccc(-n3cccc3)c2)cc1S(=O)(=O)N1CCOCC1`?
MsrA inh: 0.1; bovine MsrA act: -2.1; PP1 counter: 21.5*; PP5 primary: 4.1; ZTA counter: 12.9; PP1 inh confirm: 22.7*; PP5 counter: 1.2

Results for Brc1ccc(Nc2nc3ccccc3n3nnnc23)cc1 ?
EBNA-1 inhibitor: -0.9; PP1 counter: 3.8; PP5 primary: 0.3; ZTA counter: 5.6

What do the screens show for `CCCCOc1ccc(N=Cc2cccs2)cc1`?
MsrA inh: 0.1; bovine MsrA act: -11.3; EBNA-1 inhibitor: -1.2; PP1 counter: -0.1; PP5 primary: -1.3; ZTA counter: -0.9

Results for CCCOc1ccc(C2C3=C(Nc4nc(N)[nH]c(=O)c42)c2ccccc2C3=O)cc1 (stereo unspecified) ?
MsrA inh: 0.8; bovine MsrA act: -2.7; EBNA-1 inhibitor: -8.8; PP1 counter: 18.9*; PP5 primary: -0.6; ZTA counter: -20.1; PP1 inh confirm: 16.5*; PP5 counter: 3.1

How did C#CCOCCOCCOCCNc1nc(N2CCN(C(=O)CCCCCCCCCCNC(=O)[C@H]([C@@H](C)CC)n3cc(CCCCCN)nn3)CC2)nc(N2CCN(C(=O)CCCCCCCCCCNC(=O)[C@@H]([C@H](C)O)n3cc(C)nn3)CC2)n1 do in these assays?
bovine MsrA act: -6.3; EBNA-1 inhibitor: 9.6; PP1 counter: 53.9*; PP5 primary: 3.7; ZTA counter: 8.9; PP1 inh confirm: 40.8*; PP5 counter: 0.0

How did CC1(C)CC(=O)C=C(Nc2ccc(O)c(C(=O)O)c2)C1 do in these assays?
MsrA inh: 0.7; bovine MsrA act: -8.2; EBNA-1 inhibitor: -9.0; PP1 counter: 0.4; PP5 primary: 0.6; ZTA counter: -0.2

Results for CSc1ccc(C2C(C(=O)c3ccco3)=C(O)C(=O)N2c2nnc(SC)s2)cc1 (stereo unspecified) ?
MsrA inh: 0.7; bovine MsrA act: -2.6; EBNA-1 inhibitor: 3.5; PP1 counter: 20.0*; PP5 primary: -1.3; ZTA counter: 3.8; PP1 inh confirm: 15.8*; PP5 counter: -4.7

Results for CC(C)c1ccc(/C=N/n2c(-c3ccccc3)n[nH]c2=S)cc1 ?
MsrA inh: 0.7; bovine MsrA act: -4.1; EBNA-1 inhibitor: 6.3; PP1 counter: 6.6; PP5 primary: 1.4; ZTA counter: -1.6

What do the screens show for `O=C(CCN1C(=O)/C(=C\c2ccccc2)SC1=S)Nc1ccc(C(=O)O)cc1`?
MsrA inh: 1.7; bovine MsrA act: -0.9; EBNA-1 inhibitor: -0.7; PP1 counter: 20.0*; PP5 primary: 2.2; ZTA counter: -9.8; PP1 inh confirm: 9.4; PP5 counter: 0.4

How did Cc1nn(-c2ccccc2)nc1C(=O)Nc1nnc(C(F)(F)F)s1 do in these assays?
MsrA inh: 2.5; bovine MsrA act: -1.2; EBNA-1 inhibitor: -3.2; PP1 counter: 1.3; PP5 primary: 1.4; ZTA counter: 10.6

Results for CCc1ccc(NS(=O)(=O)c2ccc3[nH]cc(C(=O)N4CCc5ccccc54)c(=O)c3c2)cc1 ?
MsrA inh: 0.0; bovine MsrA act: -4.3; EBNA-1 inhibitor: 4.6; PP1 counter: 18.6*; PP5 primary: -0.2; ZTA counter: -5.9; PP1 inh confirm: 2.2; PP5 counter: -1.5

What do the screens show for `NC(=O)CC(NC(=O)Cc1cccc2ccccc12)c1ccc(NC2CCCCC2)c([N+](=O)[O-])c1` (stereo unspecified)?
MsrA inh: 0.0; bovine MsrA act: -4.5; EBNA-1 inhibitor: -8.1; PP1 counter: 19.7*; PP5 primary: 0.0; ZTA counter: 8.8; PP1 inh confirm: 24.1*; PP5 counter: -7.3

Results for CCc1ccc(NC2=CC(=O)CC(C)(C)C2)cc1 ?
MsrA inh: 0.6; bovine MsrA act: -6.1; EBNA-1 inhibitor: 1.2; PP1 counter: 0.7; PP5 primary: 1.1; ZTA counter: -11.6

Results for CCOC(=O)c1cc2c(=O)n3ccccc3nc2n(CCCOC)c1=NC(=O)C(C)(C)C ?
MsrA inh: -1.1; bovine MsrA act: -0.9; EBNA-1 inhibitor: -14.6; PP1 counter: 0.9; PP5 primary: 4.3; ZTA counter: 10.6

What do the screens show for `CCOC(=O)c1c(CSC(=N)N)n(-c2ccc(C)cc2)c2cc(Br)c(OC(C)=O)cc12`?
MsrA inh: -0.9; bovine MsrA act: -1.3; EBNA-1 inhibitor: -1.4; PP1 counter: 20.4*; PP5 primary: 0.1; ZTA counter: -4.4; PP1 inh confirm: -2.6; PP5 counter: -2.1

Results for C#CCOCCOCCOCCNc1nc(N2CCN(C(=O)CCCCCCCCCCNC(=O)[C@H](CCCCN)n3cc(CCO)nn3)CC2)nc(N2CCN(C(=O)CCCCCCCCCCNC(=O)[C@H](CCCCN)n3cc(CCO)nn3)CC2)n1 ?
bovine MsrA act: 5.0; EBNA-1 inhibitor: -4.1; PP1 counter: 18.4*; PP5 primary: 1.0; ZTA counter: 22.0; PP1 inh confirm: -14.6; PP5 counter: -4.1

Results for COc1ccc(C(CNC(=O)c2ccc(-c3ccccc3)cc2)N(C)C)cc1OC (stereo unspecified) ?
MsrA inh: 1.5; bovine MsrA act: 0.2; EBNA-1 inhibitor: -7.0; PP1 counter: 43.2*; PP5 primary: 2.5; ZTA counter: -7.8; PP1 inh confirm: -2.4; PP5 counter: 1.4

How did CC(C)OC(=O)CC(=O)c1sc2nc3c(cc2c1N)CN(C)CC3 do in these assays?
EBNA-1 inhibitor: 1.4; PP1 counter: 23.3*; PP5 primary: 4.7; ZTA counter: 15.0; PP1 inh confirm: 7.5; PP5 counter: 20.0*

What do the screens show for `COc1ccccc1N=Nc1ccc(O)c2ncccc12`?
MsrA inh: 0.0; bovine MsrA act: -2.0; EBNA-1 inhibitor: -5.7; PP1 counter: 18.6*; PP5 primary: 6.6; ZTA counter: -13.7; PP1 inh confirm: 16.0*; PP5 counter: 5.1

How did CC(C)CCNC(=O)C1CC(c2ccccc2[N+](=O)[O-])=NO1 (stereo unspecified) do in these assays?
MsrA inh: -0.4; bovine MsrA act: -7.1; EBNA-1 inhibitor: 1.1; PP1 counter: 1.9; PP5 primary: -0.3; ZTA counter: 14.6

Screening data from PubChem BioAssay.
